Reference: PubChem BioAssay AID1159580 (chemical genetic matrix, 2015)
The campaign covered roughly 5,500 compounds. About 2,000 (36%) were called active. Roughly 18% stayed inconclusive and do not appear here. This is one part of the list. Unmarked numbers belong to inactive results. Rule as the data show it: active = normalized growth mostly below about 0.91 (no sharp cut-off); inconclusive = no clear call, values can overlap the other calls; inactive = mostly above about 0.92.

Experiment: chemical genetic growth profiling, strain panel (AID 1159580);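 also: tested at 20 µM; growth read once vehicle control cultures reached saturation at 30 °C; 1 = growth at the plate median or of vehicle wells; lower values mean less growth of the strain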
Conditions: S. cerevisiae deletion strains, growth OD

Cc1ccc(/C=C2\CSc3ccc(F)cc3C2=O)cc1
normalized growth (locus YAR019C, strain CDC15, hits give low values): 0.942
normalized growth (locus YBL105C, strain PKC1, hits give low values): 0.955
normalized growth (locus YBR135W, strain CKS1, hits give low values): 0.953
normalized growth (locus YBR136W, strain MEC1, hits give low values): 0.953
normalized growth (locus YBR160W, strain CDC28, hits give low values): 0.959
normalized growth (locus YDL017W, strain CDC7, hits give low values): 0.958
normalized growth (locus YDL028C, strain MPS1, hits give low values): 0.932
normalized growth (locus YDL101C, strain DUN1, hits give low values): 0.971
normalized growth (locus YDL108W, strain KIN28, hits give low values): 0.93
normalized growth (locus YDL132W, strain cdc53, hits give low values): 0.937
normalized growth (locus YDL214C, strain PRR2, hits give low values): 0.892
normalized growth (locus YDR052C, strain DBF4, hits give low values): 0.972
normalized growth (locus YDR054C, strain cdc34, hits give low values): 0.94
normalized growth (locus YDR226W, strain ADK1, hits give low values): 0.952
normalized growth (locus YDR477W, strain SNF1, hits give low values): 0.892
normalized growth (locus YER123W, strain YCK3, hits give low values): 0.864
normalized growth (locus YER133W, strain GLC7, hits give low values): 0.902
normalized growth (locus YFL009W, strain cdc4, hits give low values): 0.904
normalized growth (locus YFL029C, strain CAK1, hits give low values): 0.946
normalized growth (locus YFR003C, strain YPI1, hits give low values): 0.954
normalized growth (locus YFR019W, strain FAB1, hits give low values): 0.934
normalized growth (locus YFR028C, strain CDC14, hits give low values): 0.935
normalized growth (locus YGR040W, strain KSS1, hits give low values): 0.889
normalized growth (locus YGR052W, strain FMP48, hits give low values): 0.91
normalized growth (locus YGR092W, strain DBF2, hits give low values): 0.86
normalized growth (locus YHR030C, strain SLT2, hits give low values): 0.706 (active)
normalized growth (locus YHR079C, strain IRE1, hits give low values): 0.856
normalized growth (locus YHR082C, strain KSP1, hits give low values): 0.915
normalized growth (locus YHR205W, strain SCH9, hits give low values): 0.845
normalized growth (locus YIL147C, strain SLN1, hits give low values): 0.953
normalized growth (locus YJL095W, strain BCK1, hits give low values): 0.859
normalized growth (locus YJL128C, strain PBS2, hits give low values): 0.888
normalized growth (locus YJL157C, strain FAR1, hits give low values): 0.906
normalized growth (locus YJR016C, strain ILV3, hits give low values): 0.956
normalized growth (locus YJR066W, strain TOR1 (second series), hits give low values): 0.869
normalized growth (locus YJR066W, strain TOR1, hits give low values): 0.862
normalized growth (locus YKL048C, strain ELM1, hits give low values): 0.92
normalized growth (locus YKL067W, strain YNK1, hits give low values): 0.885
normalized growth (locus YKL101W, strain HSL1, hits give low values): 0.895
normalized growth (locus YKL193C, strain SDS22, hits give low values): 0.938
normalized growth (locus YKL203C, strain TOR2, hits give low values): 0.985
normalized growth (locus YLR113W, strain HOG1, hits give low values): 0.697 (active)
normalized growth (locus YLR133W, strain CKI1, hits give low values): 0.915
normalized growth (locus YLR403W, strain SFP1, hits give low values): 0.898
normalized growth (locus YML070W, strain DAK1, hits give low values): 0.882
normalized growth (locus YMR001C, strain CDC5, hits give low values): 0.944
normalized growth (locus YMR205C, strain PFK2 (second series), hits give low values): 0.911
normalized growth (locus YMR277W, strain FCP1, hits give low values): 0.923
normalized growth (locus YNL006W, strain LST8, hits give low values): 0.952
normalized growth (locus YNL020C, strain ARK1, hits give low values): 0.915
normalized growth (locus YNL161W, strain CBK1, hits give low values): 0.955
normalized growth (locus YNL183C, strain NPR1, hits give low values): 0.903
normalized growth (locus YNL207W, strain RIO2, hits give low values): 0.945
normalized growth (locus YNL222W, strain SSU72, hits give low values): 0.937
normalized growth (locus YNL307C, strain MCK1 (second series), hits give low values): 0.85
normalized growth (locus YOL078W, strain AVO1, hits give low values): 0.945
normalized growth (locus YOL136C, strain PFK27, hits give low values): 0.881
normalized growth (locus YOR061W, strain CKA2, hits give low values): 0.887
normalized growth (locus YOR119C, strain RIO1, hits give low values): 0.932
normalized growth (locus YOR231W, strain MKK1, hits give low values): 0.835
normalized growth (locus YOR329C, strain SCD5, hits give low values): 0.956
normalized growth (locus YPL031C, strain PHO85, hits give low values): 0.896
normalized growth (locus YPL153C, strain RAD53, hits give low values): 0.888
normalized growth (locus YPL204W, strain HRR25, hits give low values): 0.876
normalized growth (locus YPL209C, strain IPL1, hits give low values): 0.952
normalized growth (locus YPL256C, strain CLN2, hits give low values): 0.831 (active)
normalized growth (locus YPR025C, strain CCL1, hits give low values): 0.958
normalized growth (locus YPR106W, strain ISR1, hits give low values): 0.952
normalized growth (locus YPR111W, strain DBF20, hits give low values): 0.916
normalized growth (strain NNK1, hits give low values): 0.946
normalized growth (strain TSCII, hits give low values): 0.942

CC1=C(CC(=O)O)c2cc(F)ccc2/C1=C\c1ccc(S(C)(=O)=O)cc1
normalized growth (locus YAL013W, strain DEP1, hits give low values): 1.02
normalized growth (locus YAL040C, strain CLN3, hits give low values): 0.996
normalized growth (locus YCL061C, strain MRC1 (second series), hits give low values): 0.99
normalized growth (locus YDR150W, strain NUM1, hits give low values): 0.989
normalized growth (locus YDR363W, strain ESC2, hits give low values): 1.02
normalized growth (locus YER002W, strain NOP16, hits give low values): 1
normalized growth (locus YGR229C, strain SMI1, hits give low values): 1.04
normalized growth (locus YMR307W, strain GAS1, hits give low values): 0.946
normalized growth (locus YNL153C, strain GIM3, hits give low values): 0.982
normalized growth (locus YNL175C, strain NOP13, hits give low values): 0.98
normalized growth (locus YNL197C, strain WHI3, hits give low values): 0.979
normalized growth (locus YNL224C, strain SQS1, hits give low values): 0.99
normalized growth (locus YNL322C, strain KRE1, hits give low values): 1
normalized growth (locus YOR083W, strain WHI5 (second series), hits give low values): 0.973
normalized growth (locus YPL055C, strain LGE1, hits give low values): 1.05
